# Rows were chosen to be rich in hits. Some 7.9% of all compounds tested hit in one or more screens of this group.
# FMDV inh: High Throughput Screening for Foot and Mouth Disease Virus Antivirals; 1.2% of 410,000 active; Potency, µM (doses to about 57.9 µM), inactives show top-dose activity change, negative = inhibition, usual class: inhibitors; FMDV antiviral cell-based qHTS; calls by dose curve; tested in HEK293T cells; note: read-out not given here; potency is the fitted concentration of half-maximal effect; nearly all actives have a fitted effect of over 45% in size
# LASV entry inh: qHTS for Inhibitors of binding or entry into cells for Lassa Virus | Lassa virus pseudotype entry inhibition, cell reporter | AID 540256, 2011 | 1.2% of 300,000 active | Potency, µM (doses to about 37.9 µM), for the others: at the highest dose activity change, negative = inhibition, usual class: inhibitors; calls by dose curve; tested in HEK293 cells; note: potency is the fitted concentration of half-maximal effect; nearly all actives have a fitted effect of over 50% in size
# HCMV inh: qHTS Assay for inhibitors of the human cytomegalovirus (HCMV) | HFF cells, HCMV-luciferase reporter, 72 h; stronger effect = lower value | activity change, negative = inhibition, % at 57.5 µM | 4.5% of 410,000 active; in the data active = activity change below about -60%; inconclusive = no clear call, values can overlap the other calls; inactive = above about -39%
#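 Compounds were evaluated in HFFs infected with an HCMV luciferase reporter virus (MOI 1 PFU/cell). Luciferase in lysates collected 72 h post infection served as the replication measure.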
# Marburg entry inh: qHTS for inhibitors of binding or entry into cells for Marburg Virus; Marburg virus pseudotyped entry inhibition, cell reporter; Potency, µM (titrated, usually from 37.8 µM), for the others: at the highest dose activity change, negative = inhibition, hits mostly inhibitors; 1.8% of 300,000 active; AID 540276, 2011; calls by dose curve; tested in HEK293 cells; note: potency is the fitted concentration of half-maximal effect
# HCV inhibitor: qHTS Assay for Inhibitors of Hepatitis C Virus (HCV); Potency, µM (highest dose often 41.8 µM), without a hit: top-dose activity change, negative = inhibition, actives largely listed as inhibitors; 3.4% of 340,000 active; Huh7.5.1 HCVcc-Cre infection, luciferase reporter, 44 h; active = well fitted inhibition curve with a large enough effect; inconclusive = small, poorly fitted or top-dose-only effect, or another doubt; inactive = no such curve, though single readings can be large or run the other way; note: potency is the fitted concentration of half-maximal effect
#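 Seed cells (1,000/well) for 4 h; treat with compound and infect with HCVcc-Cre, moi about 0.5. Incubate 44 h, then detect luciferase activity.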
# * marks the source's active call; other numbers are inactive results; ? = inconclusive; . = no result given; ! = repeats disagree; [ ] = remark or other dose. % is set by controls: 0 for no effect and ±100 for the full control effect.
SMILES,FMDV inh,LASV entry inh,HCMV inh,Marburg entry inh,HCV inhibitor
CCOC(=O)C1=CCC(c2ccc(Cl)cc2)N(S(=O)(=O)c2ccc(C)cc2)C1 (stereo not drawn),-6.6%,.,-22.9,.,.
O=C(COC(=O)[C@H](Cc1c[nH]c2ccccc12)NC(=O)c1ccc(Cl)cc1)Nc1ccc2c(c1)OCO2,48.3%,21.8%,51.1,-7.1%,0.2%
COc1ccc2c(c1O)-c1cccc3c1C(C2)N(C)CC3 (stereo not drawn),.,.,.,1µM*,.
O=C(c1cc([N+](=O)[O-])cc([N+](=O)[O-])c1)N1CCCc2ccccc21,-25.0%,11.5%,-23.5,10µM*,4.1%
CCOc1ccsc1C(=O)O,1.9%,26.9%[46.1 µM],-2.3,?,3.16µM*
CCCCN(C)CC(O)Cn1cc(/C=C/C(=O)c2ccc(OC)c(OC)c2)c2ccccc21 (stereo not drawn),-4.1%,?,-107.7*,4.47µM*,.
O=C(O)C(Cc1ccc(Cl)cc1)NS(=O)(=O)c1ccc(Cl)cc1 (stereo not drawn),-16.9%,3.4%[46.1 µM],15.7,?,7.5%
Cn1c(=O)n(C)c2cc([N+](=O)[O-])c(N3CCN(C(=O)c4ccccc4Cl)CC3)cc21,.,?,-77.7*,?,?
Cc1cccc(NC(=O)CSc2nc3ccccc3c3nc(CCc4c(C)n[nH]c4C)nn23)c1,?,?,-81.7*!,18.3µM*,25.1µM*
CCc1nc2ccc(C(=O)N(CC)CCN(C)C)cn2c1N(C)Cc1nccs1,-1.3%,.,-19.2,.,.
C=CCN1CCc2cccc3c2C1Cc1ccc(O)c(O)c1-3 (stereo not drawn),-0.5%,.,.,11.2µM*,.
Cn1nc(-c2ccccc2)cc1NC(=O)c1ccccc1,12.0%,-0.7%,10.4,-2.3%,1.8%
COc1cccc(CNC(=O)c2c(OC)cc(=O)n3c2CCN(C(=O)C2CC24CCCCC4)CC3)c1 (stereo not drawn),-7.4%,.,.,.,.
Cc1nc2ccccc2n1CCc1nc2c3ccccc3nc(SCC(=O)Nc3ccc(Br)cc3F)n2n1,-7.7%,14.2%[46.1 µM],-5.6,.,.
CCCS(=O)(=O)NC(=O)C1(C)CCCN(C(=O)c2cc(OC)ccc2Br)C1 (stereo not drawn),-18.1%,.,.,.,.
CC(C)(C)OC(=O)NCc1ccc(CNC(=O)c2ncn(Cc3ccccc3)c2C(=O)NCc2ccc(CNC(=O)OC(C)(C)C)cc2)cc1,-23.1%,.,4.2,.,15.5%
C[C@@H]1/C=C/CC(=O)OC[C@H](C)C(=O)OC[C@H]2O[C@H]1C=C[C@H]2O,.,.,.,-13.6%[14.2 µM],.
C[C@@H](CC(=O)O)[C@@H](N)C(=O)O,-9.7%,.,.,.,.
CCOc1ccc(NS(=O)(=O)c2cccc(C(=O)N3CCN(C/C=C/c4ccccc4)CC3)c2)cc1,28.2µM*,?,?,?,?
CCC(C)n1c(NC(=O)c2ccccc2)c(C#N)c2nc3ccccc3nc21 (stereo not drawn),11.2µM*,?,-38.9,?,?
CCN(c1ccccc1)S(=O)(=O)c1cccc(C(=O)NCC(c2ccc(OC)cc2)N2CCCCC2)c1 (stereo not drawn),-11.3%,.,-19.0,.,.
O=S(=O)(c1c(Cl)cc(Br)cc1Cl)N1CCN(C(=S)NC2CC2)CC1,-15.6%,?,?,?,25.1µM*
O=C(c1cc([N+](=O)[O-])ccc1N1CCCCC1)N1CCc2ccccc21,-5.5%,?,?,4.47µM*,?
COc1ccc(N=C2SC(C(=O)N3CCN(c4ccccc4)CC3)CC(=O)N2C)cc1 (stereo not drawn),?,.,0.4,.,2.8%
Cc1ccc(NC(=S)N=Nc2c(O)n(C)c3ccc(S(=O)(=O)N4CCOCC4)cc23)cc1C,-21.8%,-10.3%,?,-18.7%,7.9%
SMILES,FMDV inh,LASV entry inh,HCMV inh,Marburg entry inh,HCV inhibitor
COc1ccc(OCC(O)CNC(C)c2ccccc2)cc1 (stereo not drawn),-1.1%,.,?,.,-28.9%
COc1ccc2nc(NC(=O)c3nc(S(=O)(=O)Cc4ccccc4F)ncc3Cl)sc2c1,?,?,-87.8*,?,.
C(=C\c1nc2ccccc2[nH]1)/c1ccccc1,15.8µM*,?,9.7,?,11.2µM*
O=c1c2ccccc2nc(/C=C/c2ccccc2O)n1-c1ccccc1O,.,.,-98.3*,.,.
Cc1cccc(-c2nnc(SC(C)C(=O)N3CCOCC3)o2)c1 (stereo not drawn),15.4%,20.5%[46.1 µM],71.7,?,-11.5%
O=C(c1cccc([N+](=O)[O-])c1)N1CCc2ccccc21,15.6%,.,10.5,.,-7.9%
Cc1nc2ccccc2c(=O)n1-c1ccccc1[N+](=O)[O-],5.6%,.,-29.6,.,-8.5%
O=C(c1ccc(CS(=O)c2ccccc2Cl)o1)N1CCN(c2ccccn2)CC1 (stereo not drawn),-27.1%,.,?,.,?
COc1ccc(-n2nc(C(=O)Nc3cccc(C)n3)c3c4ccccc4n(C)c3c2=O)cc1,-19.6%,0.5%[46.1 µM],10.8,-5.5%[46.1 µM],.
C/C(=N/NC(=O)c1ccc(C)s1)c1cccc(NC(=O)COc2ccc(Cl)cc2Cl)c1,15.5%,-25.2%,-35.4,?,10.5%
O=C(CF)NC(NC(=S)Nc1ccccc1O)C(Cl)(Cl)Cl (stereo not drawn),13.9%,.,-65.5*,.,9.1%
CC#CC[N+](C)(C)CCCCCCCC,-19.9%,-7.4%[46.1 µM],6.3,?,0.7%
O=C(O)c1cc([N+](=O)[O-])ccc1N1CCCCC1,-12.6%,10.5%,-4.1,-0.3%,3.0%
CCOC(=O)c1c(C)n(OCc2ccccc2)c2ccc3c(no[n+]3[O-])c12,.,?,-31.0,?,7.08µM*
COc1ccc(NC(=S)NCc2ccc(F)cc2)cc1,41.9%,.,-64.3*,.,-3.2%
CC(=O)Nc1ccccc1OCC(=O)N(Cc1ccccc1)C(C)C,?,3.0%,-77.4*,?,15.8µM*
CCCCCCCCCCCCCCCC[N+](C)(C)Cc1ccc(F)cc1,-8.6%,?,-89.3*,?,15.2%
CC(=O)NC1=NN(C(C)=O)C(C)(c2ccco2)S1 (stereo not drawn),-3.7%,-25.8%[46.1 µM],-28.8,3.16µM*,17.1%
Cc1nc2c(c3c1[nH]c1ccccc13)C(O)CC(C)(C)C2 (stereo not drawn),?,?,-89.8*,?,?
C/C(=N\NC(=S)Nc1cc(S(=O)(=O)N2CCOCC2)ccc1Cl)c1ccc(N2CCOCC2)cc1,-6.8%,.,-18.0,.,-22.4%
C/C(=N\NC(=S)Nc1ccc(F)cc1)c1ccc2c(c1)OCCO2,-9.7%,?,-35.7,1µM*,?
CN(Cc1ccccc1)C(=O)c1ccc(NC(=O)Cc2cccc(NC(=O)C3CCCN(C(=O)CCc4ccccc4)C3)c2)cc1 (stereo not drawn),?,.,-68.4*,.,?
CCN(CC(=O)NCc1cccs1)C(=O)/C=C/c1cc(OC)ccc1OC,-19.4%,.,0.0,.,-8.2%
